# Measured values as given in PubChem BioAssay (Tox21).
# Active and inactive are the calls of the source. The call rests on the fitted dose curve; in most records, active means well fitted curve in the direction sought with a large enough effect in the repeat runs; inconclusive means weak or mixed curves; inactive means flat fitted curve, though single readings scatter.
# Experiment: qHTS assay to test for compound auto fluorescence at 590 nm (red) in HepG2 cells (AID 720674)
# Conditions: HepG2 autofluorescence, red 540/590 nm, 1 h; series mostly up to 91.3 µM
# From the text: U.S. Tox21 Program National Center for Advancing Translational Sciences [NCATS] NIH Chemical Genomics Center [NCGC] U.S. Environmental Protection Agency [EPA] National Institutes of Environmental Health Sciences [NIEHS] National Toxicology Program [NTP] U.S. Food and Drug Administration [FDA] Tox21 Assay Overview: Compound auto fluorescence often interferes with screening of the compound library against various biological targets and signaling pathways. Some of these compounds may have fluorophoric properties. Such properties may interfere with the assay outputs resulting in false positives and/or negatives. To decrease such complications and ensure the compound activities are relevant in terms of biological response, the Tox21 10K compound library was screened for auto fluorescence. From the fluorophores used as reporter signals in our screening assays, the auto fluorescence equivalencies of compounds against three fluorophores have been evaluated: Triamterene, Fluorescein and Rose Bengal sodium for blue, green and red fluorescence, respectively. The fluorescence intensities were measured using Excitation/Emission wavelengths at 405/460nm, 485/535nm and 540/590nm for blue, green and red labels, respectively. This assay includes the red fluorescence data.
# Tox21 Assay Protocol Summary: 2,000 HepG2 cells in 5 uL of culture medium (MEM containing 10% FBS) per well were dispensed into black wall/clear bottom 1536-well plates using a Multidrop Combi Dispenser (ThermoFisher Scientific, Waltham, MA). The assay plates were incubated overnight at 37 C to allow cell attachment to the well bottom, followed by the transfer of 23 nL compound or DMSO vehicle by a pintool work station (Kalypsys , San Diego, CA). After the assay plates were incubated for 1 hr at 37 C and 5% CO2, fluorescence intensities in the assay plates were measured by an Envision (PerkinElmer, Shelton, CT) plate reader using three labels for measuring blue, green and red fluorescence at […] 460, 535 and 590 nm respectively.
row,Compound,outcome
1,CCCCC(CC)C(=O)OCCOCCOCCOC(=O)C(CC)CCCC (stereo not given),inactive
2,CS(=O)(=O)c1ccc([C@@H](O)[C@@H](CO)NC(=O)C(Cl)Cl)cc1,inactive
3,CC1(C)CC(N=C=O)CC(C)(CN=C=O)C1 (stereo not given),inactive
4,NCCc1ccc(O)c(O)c1,inactive
5,CCOC(=O)[C@H](CCc1ccccc1)N[C@@H](C)C(=O)N1Cc2ccccc2C[C@H]1C(=O)O,inactive
6,CN(C)c1ccc(C(=N)c2ccc(N(C)C)cc2)cc1,inactive
7,CCCCC/C=C\C/C=C\CCCCCCCC(=O)OC,inactive
8,Cc1ccc(C)c(C)c1,inactive
9,CCOC(=O)/C=C\C(=O)OCC,inactive
10,C/C=C(C)/C=C/C=C(C)C,inactive
11,O=C1N=C(O)CN1/N=C/c1ccc(-c2ccc([N+](=O)[O-])cc2)o1,inactive
12,Clc1cc(Cl)c(Cl)cc1Cl,inactive
13,Cc1cc(Cc2ccc(N)c(C)c2)ccc1N,inactive
14,CC1=C(CC(=O)O)c2cc(F)ccc2/C1=C\c1ccc(S(C)=O)cc1 (stereo not given),inactive
15,Oc1c(Cl)cc(Cl)c(Cl)c1Cl,inactive
16,CS(=O)(=O)Nc1ccc([N+](=O)[O-])cc1Oc1ccccc1,inactive
17,CCCCCCCCCCC=CC1CC(=O)OC1=O (stereo not given),inactive
18,CCCCC(CC)COC(C)=O (stereo not given),inactive
19,CCCCCC/C=C/CCCCCCCC(=O)O,inactive
20,CC(C)(C)C(=O)C1C(=O)c2ccccc2C1=O,inactive

row,Compound,outcome
1,O=C(Oc1ccccc1)c1ccc(O)cc1,inactive
2,CN(C)c1cccc(O)c1,inactive
3,CCCCNC(N)=O,inactive
4,c1ccc2[nH]cnc2c1,inactive
5,CC1Cc2ccccc2N1NC(=O)c1ccc(Cl)c(S(N)(=O)=O)c1 (stereo not given),inactive
6,CN(CCOc1ccc(CC2SC(=O)NC2=O)cc1)c1ccccn1 (stereo not given),inactive
7,COC(=O)c1ccccc1O,inactive
8,Clc1ccc(Cl)c(Cl)c1Cl,inactive
9,O=[N+]([O-])c1cccc(Cl)c1,inactive
10,C=C(C#N)C(=O)OCC,inactive
11,NC(=O)/N=N/C(N)=O,inactive
12,C=C1C2CCC(C2)C1(C)C (stereo not given),inactive
13,Cc1ccc(N)c(S(=O)(=O)O)c1,inactive
14,O=[N+]([O-])C(CO)(CO)CO,inactive
15,O=C(O)c1cc(-c2ccccc2)nc2ccccc12,inactive
16,O=C(c1ccc(O)cc1)c1ccc(O)cc1O,inactive
17,O=C(Cl)c1c(Cl)c(Cl)c(C(=O)Cl)c(Cl)c1Cl,inactive
18,CCCCCCCCCCCCOCC1CO1 (stereo not given),inactive
19,CCCCCCC(C)(C)S,inactive
20,CCCCC(CC)COC(=O)CCCCCCCC(=O)OCC(CC)CCCC (stereo not given),inactive
